This is an account of results in PubChem BioAssay (EPA / NIEHS).

Results filed as inconclusive are left out. Activity calls are given as the source filed them. Rule for the calls, unless noted: active = hit-call score of the fitted dose curve at least 0.9, where 1 is the maximum; inactive = score below 0.9.

Test [1] is described as follows: ATG_RORE_CIS: Attagene CIS-FACTORIAL HepG2 Assay for human RAR-related Orphan Receptor Element (RORE) (AID 2282959). The settings on record: HepG2 Attagene cis-factorial RORE reporter, mRNA; actives raise or lower the signal. The essentials: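 Measured here: transcript induction of a cis-regulated reporter in HepG2 cells transiently transfected via FuGene 6. After 24 h, RNA was processed by RT-PCR and fluorescent capillary electrophoresis; DMSO defined baseline activity.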

Test [2] in a line: ATG_Sox_CIS: Attagene CIS-FACTORIAL HepG2 Assay for human SRY-box transcription factor (SOX) (AID 2282960). The settings on record: HepG2 Attagene cis-factorial SOX reporter, mRNA; actives raise or lower the signal. The essentials: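 Using transiently transfected HepG2 cells, reporter transcription driven by cis elements was assessed 24 h after dosing. Signal was fluorescence of capillary-separated RT-PCR products, with DMSO defining baseline activity.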

Test [3] deals with Transcription factor Sp1 (Homo sapiens) (UniProt P08047). Put plainly: ATG_Sp1_CIS: Attagene CIS-FACTORIAL HepG2 Assay for human Specificity Protein 1 (Sp1) (AID 2282961). The settings on record: HepG2 Sp1 cis-reporter transcription, actives raise or lower the signal. The essentials: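 After transient transfection of HepG2 cells with cis-promoter reporter units and 24 h chemical treatment, reporter transcripts were quantified by RT-PCR and capillary electrophoresis fluorescence. Gain- and loss-of-signal fitted against DMSO.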
Chain of Transcription factor Sp1 (Homo sapiens) (P08047 whole entry, looked up): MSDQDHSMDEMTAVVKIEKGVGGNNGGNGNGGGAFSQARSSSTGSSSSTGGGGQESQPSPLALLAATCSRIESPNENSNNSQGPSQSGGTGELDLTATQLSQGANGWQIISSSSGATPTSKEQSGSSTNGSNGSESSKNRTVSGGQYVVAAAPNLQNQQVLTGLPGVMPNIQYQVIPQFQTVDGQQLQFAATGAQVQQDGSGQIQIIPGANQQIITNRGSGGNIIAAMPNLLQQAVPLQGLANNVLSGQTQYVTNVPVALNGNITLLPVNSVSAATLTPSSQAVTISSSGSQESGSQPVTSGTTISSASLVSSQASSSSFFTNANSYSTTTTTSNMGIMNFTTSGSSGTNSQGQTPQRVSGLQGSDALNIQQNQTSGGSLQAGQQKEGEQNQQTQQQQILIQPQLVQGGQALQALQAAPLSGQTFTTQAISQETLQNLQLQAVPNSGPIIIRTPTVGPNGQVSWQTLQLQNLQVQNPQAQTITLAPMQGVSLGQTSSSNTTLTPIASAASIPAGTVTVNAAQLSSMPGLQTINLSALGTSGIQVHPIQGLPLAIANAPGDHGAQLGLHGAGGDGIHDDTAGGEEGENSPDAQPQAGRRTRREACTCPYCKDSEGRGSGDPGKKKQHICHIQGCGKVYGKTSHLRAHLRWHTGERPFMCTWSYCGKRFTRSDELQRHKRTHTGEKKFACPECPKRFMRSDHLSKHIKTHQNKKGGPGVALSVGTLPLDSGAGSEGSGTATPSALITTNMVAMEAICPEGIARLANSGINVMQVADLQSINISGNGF

A short description of test [4]: ATG_SREBP_CIS: Attagene CIS-FACTORIAL HepG2 Assay for human Sterol Regulatory Element Binding (SREBP) (AID 2282962). The settings on record: HepG2 Attagene cis-factorial SREBP reporter, mRNA; actives raise or lower the signal. Put shortly: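 Twenty-four hours after chemical dosing of transfected HepG2 cultures, reporter RNA was converted to cDNA, amplified, end-labelled with 6-FAM and resolved by capillary electrophoresis. Responses were fitted relative to DMSO.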

Test [5] deals with Signal transducer and activator of transcription 3 (Homo sapiens) (UniProt P40763). Put plainly: ATG_STAT3_CIS: Attagene CIS-FACTORIAL HepG2 Assay for human Signal Transducer and Activator of Transcription 3 (STAT3) (AID 2282963). The settings on record: HepG2, Attagene cis-factorial STAT3 reporter transcription; actives raise or lower the signal. Put shortly: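 Endogenous STAT3-responsive cis-element activity was read in transiently transfected HepG2 cells after 24 h treatment. Reporter transcripts were quantified via RT-PCR and capillary electrophoresis, with DMSO as negative control and bidirectional curve fitting.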
Chain of Signal transducer and activator of transcription 3 (Homo sapiens) (P40763 whole entry, looked up): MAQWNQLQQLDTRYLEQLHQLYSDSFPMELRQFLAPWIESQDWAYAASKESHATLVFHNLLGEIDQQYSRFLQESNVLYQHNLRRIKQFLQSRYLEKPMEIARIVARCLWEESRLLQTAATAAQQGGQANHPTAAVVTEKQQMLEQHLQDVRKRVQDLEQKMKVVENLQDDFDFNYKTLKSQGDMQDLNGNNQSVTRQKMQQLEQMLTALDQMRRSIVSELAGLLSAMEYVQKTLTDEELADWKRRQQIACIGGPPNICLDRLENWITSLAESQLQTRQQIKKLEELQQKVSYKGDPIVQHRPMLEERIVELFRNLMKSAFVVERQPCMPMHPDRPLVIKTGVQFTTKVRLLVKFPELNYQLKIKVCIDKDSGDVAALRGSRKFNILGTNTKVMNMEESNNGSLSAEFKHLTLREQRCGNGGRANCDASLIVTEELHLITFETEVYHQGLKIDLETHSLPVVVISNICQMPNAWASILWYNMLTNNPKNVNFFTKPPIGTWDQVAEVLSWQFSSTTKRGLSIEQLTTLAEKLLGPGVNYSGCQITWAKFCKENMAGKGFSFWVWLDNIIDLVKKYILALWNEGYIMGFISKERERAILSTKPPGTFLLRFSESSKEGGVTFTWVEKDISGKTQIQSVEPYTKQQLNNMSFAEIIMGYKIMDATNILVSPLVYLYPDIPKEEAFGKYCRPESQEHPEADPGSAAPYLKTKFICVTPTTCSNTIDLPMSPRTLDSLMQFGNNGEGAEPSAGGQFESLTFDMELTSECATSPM

A short description of test [6]: ATG_TA_CIS: Attagene CIS-FACTORIAL HepG2 Assay for human TA Basal Promoter (AID 2282964). The settings on record: HepG2 Attagene CIS-factorial TA basal promoter reporter; actives raise or lower the signal. Put shortly: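 Multiplexed mRNA reporter assay, HepG2, 24 h. Reporter cDNA amplified, 6-FAM primer-extended, HpaI-cut, CE-sized; DMSO = negative control and baseline.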

Test [7] can be described thus: ATG_TCF_b_cat_CIS: Attagene CIS-FACTORIAL HepG2 Assay for human T-Cell-Factor with beta-catenin (TCF/b-cat) (AID 2282965). The settings on record: HepG2 TCF/beta-catenin cis-reporter transcription, actives raise or lower the signal. Put shortly:
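Endogenous TCF/LEF activity read as reporter transcript level via RT-PCR and capillary electrophoresis fluorescence in transfected HepG2, 24 h exposure; gain or loss of signal fitted against DMSO controls.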

The nature of test [8]: ATG_TAL_CIS: Attagene CIS-FACTORIAL HepG2 Assay for human TAL Basal Promoter (AID 2282966).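 Note: background control endpoint measuring basal TAL promoter reporter mRNA not a specific factor.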 The settings on record: HepG2 Attagene cis-factorial TAL promoter reporter; actives raise or lower the signal. The essentials: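 HepG2 cells transiently transfected with multiplexed cis-promoter reporter units, dosed 24 h. Reporter mRNA quantified by RT-PCR, 6-FAM labelling, HpaI digestion and capillary electrophoresis; TAL basal promoter serves as background control, fitted bidirectionally versus DMSO.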

Test [9] is described as follows: ATG_TGFb_CIS: Attagene CIS-FACTORIAL HepG2 Assay for human Transforming Growth Factor (TGF) (AID 2282967). The settings on record: HepG2 Attagene CIS TGFb reporter, mRNA transcription; actives raise or lower the signal. Put shortly:
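Transcript-level reporter readout: HepG2 transfectants, 24 h exposure, RNA to cDNA, reporter-specific PCR, fluorescent primer extension, capillary sizing against ROX standards. Gain- or loss-of-signal relative to DMSO.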

A short description of test [10]: ATG_VDRE_CIS: Attagene CIS-FACTORIAL HepG2 Assay for human Vitamin D Receptor Element (VDRE) (AID 2282968). The settings on record: HepG2 VDRE cis-reporter transcription, actives raise or lower the signal. Put shortly:
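Reporter mRNA induction, quantified by capillary electrophoresis of fluorescently labelled RT-PCR products, was read 24 h after dosing HepG2 cells carrying transiently transfected cis-regulated reporter units; gain or loss relative to DMSO.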

Test [11] addresses Nuclear receptor subfamily 1 group I member 3 (Homo sapiens) (UniProt Q14994). Put plainly: ATG_CAR_TRANS: Attagene TRANS-FACTORIAL HepG2 Assay for human Constitutive Androstane Receptor (CAR) (AID 2282969; active = hit-call score of the fitted dose curve at least 0.9, where 1 is the maximum;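 note: activators raise reporter mRNA above DMSO so AC50 marks induction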). The settings on record: HepG2 Attagene TRANS-FACTORIAL CAR reporter. Put shortly:
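Readout is reporter mRNA induction, quantified by fluorescent primer extension and capillary electrophoresis after RT-PCR. Cells were HepG2 transiently carrying chimeric NR-Gal4 constructs with GAL4-UAS reporters, treated for 24 h; activity scored upward from DMSO.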

For test [12], the target named is X-box-binding protein 1 (Homo sapiens) (UniProt P17861). The experiment in a line: ATG_Xbp1_CIS: Attagene CIS-FACTORIAL HepG2 Assay for human X-box Binding Protein 1 (XBP1) (AID 2282972). The settings on record: HepG2 XBP1 cis-element reporter, Attagene multiplex; actives raise or lower the signal. The essentials: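 After a 24-hour chemical exposure of HepG2 cells carrying cis-regulated reporters, reporter mRNA levels are assessed. Quantification uses RT-PCR, 6-FAM labelling and capillary electrophoresis. Gain- or loss-of-signal is fitted against DMSO.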
Chain of X-box-binding protein 1 (Homo sapiens) (P17861 whole entry, looked up): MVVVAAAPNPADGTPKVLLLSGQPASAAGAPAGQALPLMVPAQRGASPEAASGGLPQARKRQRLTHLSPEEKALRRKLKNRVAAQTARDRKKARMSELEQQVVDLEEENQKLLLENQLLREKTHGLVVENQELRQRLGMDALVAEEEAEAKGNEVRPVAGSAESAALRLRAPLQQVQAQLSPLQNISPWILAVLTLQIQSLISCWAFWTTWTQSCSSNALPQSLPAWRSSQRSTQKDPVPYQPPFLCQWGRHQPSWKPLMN

A short description of test [13]: ATG_GAL4_TRANS: Attagene TRANS-FACTORIAL HepG2 Assay for GAL4 (Internal Marker) (AID 2282976; active = hit-call score of the fitted dose curve at least 0.9, where 1 is the maximum). The settings on record: HepG2 Attagene TRANS GAL4 internal marker reporter. The essentials:
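Background-control readout: GAL4-UAS reporter transcript in transiently transfected HepG2 cells after 24 h compound exposure. Measured by RT-PCR, 6-FAM primer extension, HpaI digest and capillary electrophoresis; gain-of-signal fit versus DMSO.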

Test [14] addresses Estrogen-related receptor gamma (Homo sapiens) (UniProt P62508). The experiment in a line: ATG_ERRg_TRANS: Attagene TRANS-FACTORIAL HepG2 Assay for human Estrogen-Related Receptor gamma (ERRg) (AID 2282977; active = hit-call score of the fitted dose curve at least 0.9, where 1 is the maximum;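 note: hits increase reporter signal over DMSO so potencies reflect activators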). The settings on record: HepG2 Attagene TRANS reporter, ERRg transactivation. The essentials:
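HepG2 cells transiently transfected with multiplexed GAL4-UAS reporter units driven by chimeric NR-Gal4 proteins; 24 h exposure. Reporter mRNA quantified by RT-PCR, fluorescent labelling, HpaI digestion and capillary electrophoresis; gain of signal vs DMSO.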

In test [15] the target is Glucocorticoid receptor (Homo sapiens) (UniProt P04150). Put plainly: ATG_GR_TRANS: Attagene TRANS-FACTORIAL HepG2 Assay for human Glucocorticoid Receptor (GR) (AID 2282978; active = hit-call score of the fitted dose curve at least 0.9, where 1 is the maximum;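 note: activators score as hits since higher reporter transcript over DMSO is fitted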). The settings on record: HepG2 Attagene TRANS GR reporter, mRNA transcription. The essentials: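 HepG2 transient transfection, multiple reporter units, GAL4-UAS under NR-GAL4 chimera control. 24 h treatment. Reporter mRNA by RT-PCR/CE fluorescence, DMSO as negative control.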
Chain of Glucocorticoid receptor (Homo sapiens) (P04150 whole entry, looked up, the tested form may be a part): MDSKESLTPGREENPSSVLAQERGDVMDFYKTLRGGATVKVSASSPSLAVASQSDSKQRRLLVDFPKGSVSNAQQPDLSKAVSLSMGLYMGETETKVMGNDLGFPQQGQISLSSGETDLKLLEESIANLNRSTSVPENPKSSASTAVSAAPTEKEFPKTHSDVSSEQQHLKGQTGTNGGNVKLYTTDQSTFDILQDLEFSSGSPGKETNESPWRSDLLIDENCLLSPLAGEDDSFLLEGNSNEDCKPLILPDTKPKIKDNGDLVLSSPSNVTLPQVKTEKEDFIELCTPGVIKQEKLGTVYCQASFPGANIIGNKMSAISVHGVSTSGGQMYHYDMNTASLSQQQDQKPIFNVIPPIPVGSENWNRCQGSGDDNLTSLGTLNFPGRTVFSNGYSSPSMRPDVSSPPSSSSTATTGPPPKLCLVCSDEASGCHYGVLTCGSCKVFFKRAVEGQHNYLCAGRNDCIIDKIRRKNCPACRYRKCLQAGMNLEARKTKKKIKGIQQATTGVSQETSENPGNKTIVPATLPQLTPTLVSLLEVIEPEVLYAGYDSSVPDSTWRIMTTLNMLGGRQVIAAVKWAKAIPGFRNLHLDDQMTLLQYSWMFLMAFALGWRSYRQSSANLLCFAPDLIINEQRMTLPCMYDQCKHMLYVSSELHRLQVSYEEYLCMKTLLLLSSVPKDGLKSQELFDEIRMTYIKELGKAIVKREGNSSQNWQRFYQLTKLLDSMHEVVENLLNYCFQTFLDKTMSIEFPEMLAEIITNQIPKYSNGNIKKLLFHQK

Test [16] deals with Bile acid receptor (Homo sapiens) (UniProt Q96RI1). The experiment in a line: ATG_FXR_TRANS: Attagene TRANS-FACTORIAL HepG2 Assay for Farnesoid X Receptor (FXR) (AID 2282979; active = hit-call score of the fitted dose curve at least 0.9, where 1 is the maximum;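 note: hits raise reporter mRNA above DMSO so AC50 marks FXR activation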). The settings on record: HepG2 Attagene TRANS FXR-GAL4 reporter transcription. The essentials:
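HepG2 cells were transiently transfected with GAL4-UAS reporters driven by chimeric NR-Gal4 proteins and dosed for 24 h. Reporter mRNA was quantified by RT-PCR, fluorescent labelling, HpaI digestion and capillary electrophoresis, with gain of signal scored versus DMSO.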

Test [17] deals with Steroid hormone receptor ERR1 (Homo sapiens) (UniProt P11474). Put plainly: ATG_ERRa_TRANS: Attagene TRANS-FACTORIAL HepG2 Assay for human Estrogen-Related Receptor alpha (ERRa) (AID 2282971; active = hit-call score of the fitted dose curve at least 0.9, where 1 is the maximum). The settings on record: HepG2 Attagene TRANS reporter, ERRa transactivation. The essentials: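 HepG2 cells transiently transfected with GAL4-UAS reporter units and chimeric NR-Gal4 constructs; after 24 hour compound incubation, reporter mRNA quantified by RT-PCR, fluorescent labelling and capillary electrophoresis, gain of signal versus DMSO.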
Chain of Steroid hormone receptor ERR1 (Homo sapiens) (P11474 whole entry, looked up, the tested form may be a part): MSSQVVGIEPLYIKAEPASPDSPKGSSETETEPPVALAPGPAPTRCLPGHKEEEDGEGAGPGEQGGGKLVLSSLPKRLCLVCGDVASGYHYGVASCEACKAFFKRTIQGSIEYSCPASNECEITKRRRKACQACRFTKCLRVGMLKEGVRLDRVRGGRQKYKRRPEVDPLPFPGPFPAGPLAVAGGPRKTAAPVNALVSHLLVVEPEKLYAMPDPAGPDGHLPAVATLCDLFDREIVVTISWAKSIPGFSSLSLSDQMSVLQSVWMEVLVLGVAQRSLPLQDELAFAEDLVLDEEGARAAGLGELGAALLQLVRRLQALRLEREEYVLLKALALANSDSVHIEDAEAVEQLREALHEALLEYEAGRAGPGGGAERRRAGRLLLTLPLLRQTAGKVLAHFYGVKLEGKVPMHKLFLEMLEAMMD

For test [18], the target named is Estrogen receptor (Homo sapiens) (UniProt P03372). The experiment in a line: ATG_ERa_TRANS: Attagene TRANS-FACTORIAL HepG2 Assay for human Estrogen Receptor alpha (ERa) (AID 2282970; active = hit-call score of the fitted dose curve at least 0.9, where 1 is the maximum). The settings on record: HepG2 Attagene TRANS ERa GAL4 reporter, mRNA. Put shortly:
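HepG2 cells transiently transfected with multiplexed GAL4-UAS reporter units read out chimeric NR-Gal4 activity. After 24 h compound exposure, reporter mRNA was quantified by RT-PCR, 6-FAM labeling, HpaI digestion and capillary electrophoresis, relative to DMSO.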

Test [19] can be described thus: ATG_M_19_TRANS: Attagene TRANS-FACTORIAL HepG2 Assay for M19 Transcription Factor (Internal Marker) (AID 2282974; active = hit-call score of the fitted dose curve at least 0.9, where 1 is the maximum). The settings on record: HepG2 Attagene TRANS-FACTORIAL M19 internal marker reporter. Put shortly: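 Gain-of-signal in reporter mRNA, relative to DMSO, was scored from capillary electrophoresis fluorescence. HepG2 cells carried transiently transfected multiple reporter transcription units and were incubated with test chemicals for 24 h.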

Chain of Bile acid receptor (Homo sapiens) (Q96RI1 whole entry, looked up, the tested form may be a part): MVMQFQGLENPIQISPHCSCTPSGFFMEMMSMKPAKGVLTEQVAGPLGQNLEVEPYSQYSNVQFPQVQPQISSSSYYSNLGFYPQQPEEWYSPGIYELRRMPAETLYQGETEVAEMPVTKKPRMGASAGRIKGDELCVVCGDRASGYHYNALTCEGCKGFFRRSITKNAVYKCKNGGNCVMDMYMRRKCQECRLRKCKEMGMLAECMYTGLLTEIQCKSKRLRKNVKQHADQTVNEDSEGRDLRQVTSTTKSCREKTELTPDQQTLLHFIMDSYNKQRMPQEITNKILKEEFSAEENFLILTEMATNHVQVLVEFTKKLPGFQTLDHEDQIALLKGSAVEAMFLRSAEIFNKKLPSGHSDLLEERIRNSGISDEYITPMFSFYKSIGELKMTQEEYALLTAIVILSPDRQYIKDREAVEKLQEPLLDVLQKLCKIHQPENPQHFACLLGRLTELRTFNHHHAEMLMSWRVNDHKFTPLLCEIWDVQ
Chain of Nuclear receptor subfamily 1 group I member 3 (Homo sapiens) (Q14994 whole entry, looked up, the tested form may be a part): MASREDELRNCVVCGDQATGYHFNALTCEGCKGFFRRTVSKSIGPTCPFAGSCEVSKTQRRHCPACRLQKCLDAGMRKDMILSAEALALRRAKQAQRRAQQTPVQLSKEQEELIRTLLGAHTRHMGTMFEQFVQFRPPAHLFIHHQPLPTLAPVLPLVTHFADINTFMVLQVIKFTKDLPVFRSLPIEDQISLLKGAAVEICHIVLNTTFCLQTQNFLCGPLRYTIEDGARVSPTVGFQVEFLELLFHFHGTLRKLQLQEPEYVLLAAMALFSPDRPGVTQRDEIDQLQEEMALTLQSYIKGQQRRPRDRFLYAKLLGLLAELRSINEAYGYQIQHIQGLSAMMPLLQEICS
Chain of Estrogen-related receptor gamma (Homo sapiens) (P62508 whole entry, looked up, the tested form may be a part): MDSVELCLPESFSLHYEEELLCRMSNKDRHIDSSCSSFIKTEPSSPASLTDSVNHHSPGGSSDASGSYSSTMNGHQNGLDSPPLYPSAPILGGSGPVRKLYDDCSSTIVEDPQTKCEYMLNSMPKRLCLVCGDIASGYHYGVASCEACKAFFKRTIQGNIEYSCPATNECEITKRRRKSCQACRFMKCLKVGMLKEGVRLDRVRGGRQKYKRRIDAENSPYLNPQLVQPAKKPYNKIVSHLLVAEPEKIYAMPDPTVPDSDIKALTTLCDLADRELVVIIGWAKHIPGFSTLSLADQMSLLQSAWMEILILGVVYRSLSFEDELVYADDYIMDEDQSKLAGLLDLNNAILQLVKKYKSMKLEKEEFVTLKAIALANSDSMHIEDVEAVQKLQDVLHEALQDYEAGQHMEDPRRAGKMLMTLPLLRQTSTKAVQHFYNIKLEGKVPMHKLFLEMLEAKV
Chain of Estrogen receptor (Homo sapiens) (P03372 whole entry, looked up, the tested form may be a part): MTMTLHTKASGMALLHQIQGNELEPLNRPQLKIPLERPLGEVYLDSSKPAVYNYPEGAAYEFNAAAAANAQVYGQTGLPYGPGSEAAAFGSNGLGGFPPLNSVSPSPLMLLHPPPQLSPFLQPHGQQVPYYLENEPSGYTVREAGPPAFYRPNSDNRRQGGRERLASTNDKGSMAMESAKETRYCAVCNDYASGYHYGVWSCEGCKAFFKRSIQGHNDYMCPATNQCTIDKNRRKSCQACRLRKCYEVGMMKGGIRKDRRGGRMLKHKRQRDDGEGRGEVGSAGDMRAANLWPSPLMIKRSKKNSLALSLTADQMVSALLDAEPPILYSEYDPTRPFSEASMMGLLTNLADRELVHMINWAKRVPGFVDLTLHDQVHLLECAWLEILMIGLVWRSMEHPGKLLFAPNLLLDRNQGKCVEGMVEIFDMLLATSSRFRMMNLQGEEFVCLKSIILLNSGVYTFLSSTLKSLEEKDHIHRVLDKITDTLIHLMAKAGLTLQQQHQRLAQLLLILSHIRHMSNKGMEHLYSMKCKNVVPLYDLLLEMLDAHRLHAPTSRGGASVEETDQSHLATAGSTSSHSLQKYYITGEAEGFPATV

Take `CC1(C)COP(Oc2ccccc2)OC1`: the compound was called inactive in [1], in [2], in test [3], in test [4], in [5] and in test [6]. The call in [7], in [8], in test [9], in [10], in test [11] and in test [12] was inactive. The compound was classed as inactive in test [13], in [14], in [15] and in [16].

For the compound `N#Cc1ccccc1N`, the compound was called inactive in test [1], in test [2], in test [3], in [4], in [5] and in [6]. For the same compound, the call in test [7], in test [8], in test [9], in [10], in test [11] and in test [17] was inactive. Besides, the compound was classed as inactive in [12], in test [13], in test [14] and in test [16].

With `CCOP(=O)(OCC)OC(=CCl)c1ccc(Cl)cc1Cl`, the call in test [1], in test [2], in [3], in test [4], in test [5] and in [6] was inactive. Moreover, the compound was called inactive in test [7], in test [8], in [9], in test [12], in [19] and in test [13]. Also, the values for the AC50 in test [10] and in test [18] were 1.83 µM (active) and 26 µM (active), respectively.

For the compound `C1CCC(C2CCCCC2)CC1`, the compound was classed as inactive in [1], in [2], in [3], in [4], in test [5] and in test [6]. For the same compound, the outcome in test [7], in test [8], in [9], in test [10], in test [11] and in test [12] was inactive. Also, the outcome in [16] was inactive.

Turning to `O=C(Nc1ccc(Br)cc1)c1cc(Br)cc(Br)c1O`, the compound was classed as inactive in test [1], in test [2], in test [3], in test [4], in [5] and in [6]. The result in test [7], in [8], in test [18], in test [17], in test [13] and in [14] was inactive. Moreover, in test [16], the call was inactive. In addition, the AC50 was 4.16 µM (active) in test [9], 6.47 µM (active) in [10] and 4.92 µM (active) in test [12].

In the case of `Nc1c(Oc2ccccc2)cc(O)c2c1C(=O)c1ccccc1C2=O`, the compound was called inactive in test [1], in test [2], in test [3], in [4], in [5] and in test [6]. In addition, the outcome in test [7], in test [8], in test [9], in test [11], in test [12] and in test [19] was inactive. In addition, the outcome in test [13] and in [15] was inactive. The AC50 in test [10] is 15 µM (active); in test [18], 7.82 µM (active).

In the case of `O=C(N[C@H]1CN2CCC1CC2)c1ccc2c(c1)OCCO2`, the result in test [1], in test [2], in test [3], in test [4], in test [5] and in test [6] was inactive. In addition, the compound was classed as inactive in test [7], in test [8], in test [9], in test [10], in [11] and in test [12]. Also, the result in test [13], in [14] and in [15] was inactive.

For `O=C1c2ccccc2C(=O)C1C(=O)C(c1ccccc1)c1ccc(Cl)cc1` (configuration not stated), the concentration at half-maximal activity (AC50) in test [1] was 8.58 µM (active); in test [2] it was 7.35 µM (active); in test [3], 7.69 µM (active); in test [4], 9.14 µM (active); in [5], 167 µM (active); in [7], 12.2 µM (active). Also, the AC50 in test [8] was 161 µM (active); in [9] it was 8.18 µM (active); in test [10] it was 2.93 µM (active); in test [12], 5.66 µM (active); in [19], 163 µM (active). Also, the call in test [6], in [18], in [17], in test [14] and in [15] was inactive.
